Experimental data published in PubChem BioAssay (NCATS).
Values joined by “and” are separate entries in the source; they are usually repeats but may differ in a detail not shown here. Identical values can stand only once. A structure can be active in one record and inactive in another. Active and inactive are the calls of the source. Entries that show only a call come without a potency. Unless noted, calls come from the whole dose curve; as a rule, active = well fitted curve in the direction sought with a large enough effect; inconclusive = small, poorly fitted or top-dose-only effect, or another doubt; inactive = no such curve, though single readings can be large; an effect the other way counts as inactive or inconclusive.

Experiments:
[1] = target: Ubiquitin carboxyl-terminal hydrolase 1 (Homo sapiens) (UniProt O94782); assay: Inhibitors of USP1/UAF1: Pilot qHTS (AID 504865); details: purified USP1/UAF1, Ub-rhodamine cleavage fluorescence; series mostly up to 114 µM; note: nearly all actives have a fitted effect of over 35% in size; note: potency is the fitted concentration of half-maximal effect
How it was run: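 Kinetic fluorescence assay: 1nM USP1/UAF1, 15 min compound preincubation, then 150nM Ub-Rho; 480/540 nm.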

[2] = target: Phosphoglycerate kinase, glycosomal (Trypanosoma brucei brucei) (UniProt P07378); assay: qHTS Validation Assay to Find Inhibitors of Phosphoglycerate Kinase (AID 504547); details: enzymatic PGK inhibition, coupled luminescence read-out; series mostly up to 57.5 µM
How it was run: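 Compounds are pinned into the substrate/PGK mixture, and GAPDH (100nM final) is added to start the reaction by producing 1,3-BPG. After 60 minutes at room temperature, Kinase-Glo Plus is added and luminescence is measured 10 minutes later.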

[3] = Inducers of the Endoplasmic Reticulum Stress Response (ERSR) in human glioma: Validation (AID 504836); details: human glioma cells, ER stress response reporter; series mostly up to 38.3 µM
How it was run: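 Stably transfected U87-MG glioma cells carrying a GRP78-based luciferase sensor; 16 h compound incubation. Luminescence end-point read 10 min after Bright-Glo addition at room temperature.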

[4] = qHTS for Inhibitors of ATXN expression: Validation (AID 588378); details: cell-based ATXN2 expression reporter assay, luminescence; series mostly up to 57.1 µM; note: nearly all actives have a fitted effect of over 75% in size; note: potency is the fitted concentration of half-maximal effect
How it was run: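 Validation of ATXN2 expression inhibitors uses a cell-based luciferase fusion reporter in HEK293 cells, with 24 h compound exposure and paired viability (fluorescence) and reporter (luminescence) end-point reads.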

[5] = qHTS for Inhibitors of ATXN expression: Validation of Cytotoxic Assay (AID 588349); details: cytotoxicity counter-screen for ATXN expression inhibitors, cell viability; series mostly up to 57.1 µM; note: potency is the fitted concentration of half-maximal effect
How it was run: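 Toxicity of test compounds toward HEK293 cells is scored from cellular ATP content measured by CellTiter Glo. Cells receive titrated doses and incubate 72 hr at 37 degrees C beforehand.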

[6] = target: phosphoglycerate mutase (Leishmania major) (UniProt Q4Q090); assay: qHTS Validation Assay to Find Inhibitors of Phosphoglycerate Mutase (AID 504548); details: biochemical enzyme activity; Potency: inhibition qHTS; series mostly up to 57.5 µM
How it was run: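 Luminescent end-point read-out via Kinase-GloPlus after a 10-minute development. Reaction: 1.25nM Leishmania major PGAM with substrate and compound, 45 minutes at room temperature in TEA buffer (pH 7.6) with MgCl2 and Tween-20.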

[7] = target: DNA dC->dU-editing enzyme APOBEC-3G (Homo sapiens) (UniProt Q9HC16); assay: qHTS for inhibitors of Vif-A3G interactions: Validation (AID 588379); details: Vif-A3G protein interaction assay; series mostly up to 46.1 µM
How it was run: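 Yellow fluorescence (Ex 488, Em 500-530) of Vif-coexpressing HeLa A3G-eYFP cells, scanned by Acumen cytometer, reports blocked A3G degradation. Cells plated at 700/well overnight at 37 deg C before compound addition, then a further overnight compound incubation at 37 deg C.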

[8] = target: Estrogen receptor (Homo sapiens) (UniProt P03372); assay: qHTS assay for small molecule agonists of estrogen receptor alpha signaling (AID 588514; calls by dose curve; note: nearly all actives have a fitted effect of over 70% in size; note: potency is the fitted concentration of half-maximal effect); details: ER-alpha-UAS-bla HEK293, beta-lactamase ratio, 18 h; series mostly up to 76.8 µM
How it was run: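 Fluorescence from CCF4 cleavage reports ER-alpha-driven beta-lactamase expression in HEK 293 cells treated 18 hrs at 37 C. Data normalized to 17-beta-estradiol (20 nM) and DMSO, fitted to Hill equation.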

[9] = target: Estrogen receptor (Homo sapiens) (UniProt P03372); assay: qHTS assay for small molecule antagonists of estrogen receptor alpha signaling (AID 588513; active = well fitted curve in the direction sought with a large enough effect in the signal ratio, with a control signal flat, not every such curve was filed as active; inconclusive = small, poorly fitted or top-dose-only effect, or effect the other way, or a change in a side signal; inactive = no such curve, though single readings can be large or run the other way; the % refers to the signal ratio; note: potency is the fitted concentration of half-maximal effect); details: ER-alpha-UAS-bla HEK293, beta-lactamase ratio, antagonist mode; series mostly up to 76.9 µM
How it was run: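 Cells were plated at 5000/well and incubated 4 h at 37 C. Compounds were added as 1:2 dilution series, duplicates. 17-beta-estradiol (0.5nM final) was added for 18 h before CCF4 detection.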

Chain of Phosphoglycerate kinase, glycosomal (Trypanosoma brucei brucei) (P07378 whole entry, looked up): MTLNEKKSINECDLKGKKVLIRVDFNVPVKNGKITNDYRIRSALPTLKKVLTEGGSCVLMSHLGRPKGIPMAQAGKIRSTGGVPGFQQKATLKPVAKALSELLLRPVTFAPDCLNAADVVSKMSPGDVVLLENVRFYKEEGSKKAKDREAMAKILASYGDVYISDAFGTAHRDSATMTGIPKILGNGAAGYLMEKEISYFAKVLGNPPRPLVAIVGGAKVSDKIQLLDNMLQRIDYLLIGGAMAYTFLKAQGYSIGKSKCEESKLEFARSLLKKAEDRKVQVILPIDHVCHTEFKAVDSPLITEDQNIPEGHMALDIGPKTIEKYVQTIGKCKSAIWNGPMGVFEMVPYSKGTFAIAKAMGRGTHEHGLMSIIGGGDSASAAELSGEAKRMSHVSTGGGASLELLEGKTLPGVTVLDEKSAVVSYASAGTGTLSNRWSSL
Chain of phosphoglycerate mutase (Leishmania major) (Q4Q090 1-553): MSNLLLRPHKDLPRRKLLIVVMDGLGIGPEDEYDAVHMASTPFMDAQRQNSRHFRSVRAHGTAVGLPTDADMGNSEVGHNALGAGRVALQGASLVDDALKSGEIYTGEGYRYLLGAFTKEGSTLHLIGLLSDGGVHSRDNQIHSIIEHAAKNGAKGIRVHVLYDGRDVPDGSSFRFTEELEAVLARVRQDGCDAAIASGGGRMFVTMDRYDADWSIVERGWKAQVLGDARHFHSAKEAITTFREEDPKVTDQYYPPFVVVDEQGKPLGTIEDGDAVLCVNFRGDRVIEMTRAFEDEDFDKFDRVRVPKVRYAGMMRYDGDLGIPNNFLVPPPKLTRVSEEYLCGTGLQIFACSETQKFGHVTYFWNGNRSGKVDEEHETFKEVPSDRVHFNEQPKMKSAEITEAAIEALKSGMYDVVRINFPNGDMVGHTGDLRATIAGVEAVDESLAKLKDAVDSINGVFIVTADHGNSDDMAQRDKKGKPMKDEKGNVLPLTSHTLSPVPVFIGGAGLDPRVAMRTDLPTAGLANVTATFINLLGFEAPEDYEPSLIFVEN
Chain of DNA dC->dU-editing enzyme APOBEC-3G (Homo sapiens) (Q9HC16 whole entry, looked up): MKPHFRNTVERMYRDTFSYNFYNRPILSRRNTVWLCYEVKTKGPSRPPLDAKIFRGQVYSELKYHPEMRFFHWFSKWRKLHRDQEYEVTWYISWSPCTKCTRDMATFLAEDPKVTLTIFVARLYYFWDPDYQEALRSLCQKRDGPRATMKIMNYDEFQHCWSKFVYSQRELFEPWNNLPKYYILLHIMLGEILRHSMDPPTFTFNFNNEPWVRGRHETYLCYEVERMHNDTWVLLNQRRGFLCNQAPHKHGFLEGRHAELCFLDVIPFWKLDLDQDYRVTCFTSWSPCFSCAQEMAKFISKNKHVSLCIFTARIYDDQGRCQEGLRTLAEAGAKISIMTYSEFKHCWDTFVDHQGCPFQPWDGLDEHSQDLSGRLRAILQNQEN
Chain of Ubiquitin carboxyl-terminal hydrolase 1 (Homo sapiens) (O94782 whole entry, looked up): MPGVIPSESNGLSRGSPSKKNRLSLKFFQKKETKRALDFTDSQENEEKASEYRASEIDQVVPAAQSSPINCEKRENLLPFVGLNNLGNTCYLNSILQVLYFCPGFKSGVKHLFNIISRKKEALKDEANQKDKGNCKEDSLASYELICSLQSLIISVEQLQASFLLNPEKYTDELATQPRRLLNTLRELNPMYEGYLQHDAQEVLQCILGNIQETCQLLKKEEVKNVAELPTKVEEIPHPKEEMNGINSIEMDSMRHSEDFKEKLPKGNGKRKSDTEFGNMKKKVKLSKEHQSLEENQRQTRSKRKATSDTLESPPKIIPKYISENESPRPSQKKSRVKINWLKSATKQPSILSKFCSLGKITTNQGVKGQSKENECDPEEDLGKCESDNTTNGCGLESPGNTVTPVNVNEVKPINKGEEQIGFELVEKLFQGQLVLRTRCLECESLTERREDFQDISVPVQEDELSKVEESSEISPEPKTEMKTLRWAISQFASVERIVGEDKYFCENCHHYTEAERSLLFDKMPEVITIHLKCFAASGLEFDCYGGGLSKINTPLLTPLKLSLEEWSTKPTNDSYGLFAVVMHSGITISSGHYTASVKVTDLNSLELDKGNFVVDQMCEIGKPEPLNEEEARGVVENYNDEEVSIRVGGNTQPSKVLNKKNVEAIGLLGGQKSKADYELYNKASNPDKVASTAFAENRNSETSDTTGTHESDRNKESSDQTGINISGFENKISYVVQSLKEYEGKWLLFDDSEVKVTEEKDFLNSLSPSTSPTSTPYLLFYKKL
Chain of Estrogen receptor (Homo sapiens) (P03372 whole entry, looked up): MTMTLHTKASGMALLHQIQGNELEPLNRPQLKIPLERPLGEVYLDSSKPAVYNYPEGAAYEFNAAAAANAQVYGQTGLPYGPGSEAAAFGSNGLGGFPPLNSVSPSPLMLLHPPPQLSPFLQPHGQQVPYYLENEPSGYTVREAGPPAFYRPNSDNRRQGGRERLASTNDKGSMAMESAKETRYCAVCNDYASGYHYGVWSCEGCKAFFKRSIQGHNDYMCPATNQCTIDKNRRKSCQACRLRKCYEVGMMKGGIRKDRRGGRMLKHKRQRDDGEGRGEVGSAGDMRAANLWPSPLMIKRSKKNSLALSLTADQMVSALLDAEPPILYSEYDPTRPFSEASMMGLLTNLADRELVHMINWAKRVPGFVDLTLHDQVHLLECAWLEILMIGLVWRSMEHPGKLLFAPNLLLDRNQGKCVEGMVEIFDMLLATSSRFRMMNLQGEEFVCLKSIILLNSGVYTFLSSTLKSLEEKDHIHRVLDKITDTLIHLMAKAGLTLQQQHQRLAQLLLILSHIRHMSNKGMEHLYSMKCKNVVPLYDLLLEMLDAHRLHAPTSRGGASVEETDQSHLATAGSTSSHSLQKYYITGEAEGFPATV

## CCCCCl
[1]
  Potency: inactive

## COc1ccc2c(c1)/C(=C/c1cnc[nH]1)C(=O)N2
[2]
  Potency: inactive
[3]
  outcome: inactive
[1]
  Potency: inactive
[4]
  Potency: 2.82 µM (active)

## CC(C)(C)c1cc(O)ccc1O
[1]
  Potency: inactive

## CCCC(=O)OC(C(Cl)(Cl)Cl)P(=O)(OC)OC (stereo not given)
[1]
  Potency: inactive

## CC1OC1P(=O)(O)O (stereo not given)
[3]
  outcome: inactive
[1]
  Potency: inactive

## O=c1[nH]cc(N(CCCl)CCCl)c(=O)[nH]1
[1]
  Potency: inactive

## [N-]=[N+]=CC(=O)OCC(N)C(=O)O (stereo not given)
[1]
  Potency: inactive

## CN1CCc2cc(O)cc3c2[C@H]1Cc1ccc(O)c(O)c1-3
[2]
  Potency: inactive
[3]
  outcome: inactive
[1]
  Potency: inactive
[5]
  Potency: inactive
[4]
  Potency: inactive

## CCC1C(C)=NN=C(c2ccc(OC)c(OC)c2)c2cc(OC)c(OC)cc21 (stereo not given)
[1]
  Potency: inactive

## c1csc(C2(N3CCCCC3)CCCCC2)c1
[1]
  Potency: inactive

## N#CC1(N2CCCCC2)CCCCC1
[1]
  Potency: inactive

## O=C(CCl)c1ccc(Oc2ccc(C(=O)CCl)cc2)cc1
[1]
  Potency: 56.2 µM (active)

## c1ccc2sc(SNC3CCCCC3)nc2c1
[1]
  Potency: inactive

## O=C1C=CC(=O)C=C1
[3]
  outcome: inactive
[1]
  Potency: inactive
[5]
  Potency: inactive
[4]
  Potency: inactive

## CC(=O)c1c(O)c(C)c(O)c(Cc2c(O)c3c(c(C(=O)/C=C/c4ccccc4)c2O)OC(C)(C)C=C3)c1O
[2]
  Potency: inactive
[6]
  Potency: inactive
[3]
  outcome: inactive
[1]
  Potency: 79.4 µM (active) and 56.2 µM (active)
[7]
  outcome: inactive

## C[N+]1(C)CCC(OC(=O)C(c2ccccc2)c2ccccc2)CC1
[3]
  outcome: inactive

## CN1CC[C@@]2(C)c3cc(O)ccc3N(C)C12 (stereo not given in full)
[2]
  Potency: inactive
[6]
  Potency: inactive
[3]
  outcome: inactive
[5]
  Potency: 28.2 µM (active)

## CC(=O)O[C@H]1CC[C@H]2[C@@H]3CCC4=CC(=O)CCC4=C3C=C[C@]12C
[1]
  Potency: inactive

## CCN(CC)c1ncnc2c1ncn2[C@@H]1O[C@H](COP(=O)(O)OP(=O)(O)C(Br)(Br)P(=O)(O)O)[C@@H](O)[C@H]1O
[3]
  outcome: inactive

## CC(C)CC(NP(=O)(O)O[C@@H]1O[C@@H](C)[C@H](O)[C@@H](O)[C@H]1O)C(=O)NC(Cc1c[nH]c2ccccc12)C(=O)O (stereo not given in full)
[3]
  outcome: inactive

## CC(Cc1ccccc1)NC=O (stereo not given)
[1]
  Potency: inactive

## O=Cc1ccco1
[1]
  Potency: inactive

## O=P(O)(O)C(Cl)(Cl)P(=O)(O)O
[3]
  outcome: inactive
[1]
  Potency: inactive

## C[C@]12Cc3cn4c(nc3C=C1CCC1C2CC[C@@]2(C)[C@H]1CC[C@@]2(O)C#N)nc1ccccc14 (stereo not given in full)
[2]
  Potency: inactive
[6]
  Potency: inactive
[1]
  Potency: inactive
[5]
  Potency: inactive
[4]
  Potency: inactive

## O=S(=O)(O)c1cc(O)ccc1O
[1]
  Potency: inactive

## F/C(COc1ccc2c(c1)[nH]c1ccccc12)=C1/CN2CCC1CC2
[1]
  Potency: inactive

## CCCN1CCc2cc(O)cc3c2[C@H]1Cc1ccc(O)c(O)c1-3
[2]
  Potency: inactive
[3]
  outcome: inactive
[1]
  Potency: inactive

## CC(N)Cc1ccc(O)cc1 (stereo not given)
[1]
  Potency: inactive

## CCC1(CC)C(=O)NC(=O)N(C)C1=O
[1]
  Potency: inactive

## O=[N+]([O-])c1cc(O)c(O)c([N+](=O)[O-])c1
[2]
  Potency: inactive
[6]
  Potency: inactive
[3]
  outcome: inactive
[1]
  Potency: inactive
[4]
  Potency: inactive
[7]
  outcome: inactive

## CCC1(c2ccccc2)C(=O)NC(=O)NC1=O
[1]
  Potency: inactive

## CCn1cnc2c(Nc3cccc(Cl)c3)nc(N[C@@H]3CCCC[C@@H]3N)nc21
[2]
  Potency: inactive
[6]
  Potency: inactive
[1]
  Potency: inactive
[4]
  Potency: 2.51 µM (active)

## COC1=CC=C2[C@H]3Cc4ccc(OC)c5c4[C@@]2(CCN3C)[C@H]1O5
[1]
  Potency: inactive

## CC(=O)OO
[1]
  Potency: inactive

## Cc1c2ccncc2c(C)c2c1[nH]c1ccccc12
[2]
  Potency: inactive
[6]
  Potency: inactive
[3]
  outcome: inactive
[5]
  Potency: inactive

## O=C(O)C(Cl)(Cl)Cl
[1]
  Potency: inactive

## COCC(C)N(C(=O)CCl)c1c(C)csc1C (stereo not given)
[1]
  Potency: inactive
[8]
  Potency: inactive

## CCNC(C)Cc1cccc(C(F)(F)F)c1 (stereo not given)
[1]
  Potency: inactive

## O=[N+]([O-])C(Br)(CO)CO
[1]
  Potency: inactive
[8]
  Potency: inactive

## Cc1cc(C)cc(C(=O)OC2C[C@H]3CC[C@@H](C2)N3C)c1 (stereo not given in full)
[1]
  Potency: inactive
[7]
  outcome: inactive

## [O]=[Cr](=[O])([OH])[O][Cr](=[O])(=[O])[OH]
[1]
  Potency: 25.1 µM (active)
[9]
  Potency: inactive
[8]
  Potency: inactive

## [O]=[Cd]
[1]
  Potency: inactive
[9]
  Potency: inactive
[8]
  Potency: inactive

## O=[N+]([O-])c1ccc(F)c([N+](=O)[O-])c1
[9]
  Potency: inactive
[8]
  Potency: inactive

## O=C1CN(O)C(c2ccccc2)=c2cc(Cl)ccc2=N1
[1]
  Potency: inactive

## C[C@H]1CC[C@@H]2[C@@H](C)[C@H]3[C@H](C[C@H]4[C@@H]5CC=C6CC(O[C@@H]7O[C@H](CO)[C@H](O)[C@H](O[C@@H]8O[C@H](CO)[C@@H](O)[C@H](O)[C@H]8O)[C@H]7O[C@H]7O[C@@H](C)[C@H](O)[C@@H](O)[C@H]7O)CC[C@]6(C)[C@H]5CC[C@]34C)N2C1 (stereo not given in full)
[9]
  Potency: 22.4 µM [inconclusive] (active)
[8]
  Potency: inactive

## ClC=C(Cl)Cl
[1]
  Potency: inactive
[9]
  Potency: inactive
[8]
  Potency: inactive

## [Cl-].[Cl-].[Hg+2]
[1]
  Potency: 3.98 µM (active)
[9]
  Potency: 2.51 µM [inconclusive] (active)
[8]
  Potency: inactive

## N#CN
[1]
  Potency: inactive
[9]
  Potency: inactive
[8]
  Potency: inactive

## O=c1ccc2[nH]cc(C3=CCNCC3)c2[nH]1
[7]
  outcome: inactive

## C[C@]12CCC(=O)C[C@@H]1CC[C@@H]1[C@@H]2CC[C@]2(C)[C@@H](O)CC[C@@H]12
[1]
  Potency: inactive

## CCCCCCCCOC(=O)c1ccccc1C(=O)OCCCCCCCC
[1]
  Potency: inactive
[9]
  Potency: inactive

## CC(C)CCON=O
[1]
  Potency: inactive

## ClCC1CO1 (stereo not given)
[1]
  Potency: inactive
[9]
  Potency: inactive
[8]
  Potency: inactive

## CCC(C)(S(=O)(=O)CC)S(=O)(=O)CC
[1]
  Potency: inactive

## O=[N+]([O-])c1ccccc1
[1]
  Potency: inactive
[9]
  Potency: inactive
[8]
  Potency: inactive

## O=C1C2CC=CCC2C(=O)N1SC(Cl)(Cl)Cl (stereo not given)
[9]
  Potency: 12.6 µM [inconclusive] (active) and 10 µM [inconclusive] (active) and inactive

## O[C@H]1[C@H]2[C@H](O)CCCN2C[C@H]1O
[1]
  Potency: inactive

## O=C(OCCN1CCCCC1)C(O)(c1ccccc1)c1ccccc1
[1]
  Potency: inactive

## O=C1CCCCC1CN1CCCCC1 (stereo not given)
[1]
  Potency: inactive

## S=C=S
[1]
  Potency: inactive
[9]
  Potency: inactive
[8]
  Potency: inactive

## CC(C)Nc1ccc(Nc2ccccc2)cc1
[1]
  Potency: inactive
[9]
  Potency: 22.4 µM [inconclusive] (active)
[8]
  Potency: inactive

## ClC(Cl)(Cl)Cl
[1]
  Potency: inactive
[9]
  Potency: inactive
[8]
  Potency: inactive

## CCOP(=O)(OCC)O/C(=C/Cl)c1ccc(Cl)cc1Cl
[9]
  Potency: inactive
[8]
  Potency: inactive

## O=C/C=C/c1ccccc1
[1]
  Potency: inactive
[9]
  Potency: inactive
[8]
  Potency: inactive

## OC(c1ccccc1)(c1ccccc1)C1CN2CCC1CC2 (stereo not given)
[1]
  Potency: inactive

## C=CCN=C=S
[1]
  Potency: inactive
[9]
  Potency: inactive
[8]
  Potency: inactive

## S=C(S)N1CCNCC1
[1]
  Potency: inactive

## O=CC=O
[1]
  Potency: inactive
[9]
  Potency: inactive
[8]
  Potency: inactive

## COc1ccc2c(c1OC)C(=O)OC2C1c2cc3c(cc2CCN1C)OCO3 (stereo not given)
[7]
  outcome: inactive

## O=C1CCO1
[1]
  Potency: inactive
[9]
  Potency: inactive
[8]
  Potency: inactive

## CCOC(=O)c1ccccc1C(=O)OCC
[1]
  Potency: inactive
[9]
  Potency: inactive
[8]
  Potency: inactive

## C[C@H]1CCC[C@H](O)CCCCCc2cc(O)cc(O)c2C(=O)O1
[1]
  Potency: inactive
[8]
  Potency: 0.141 µM (active)

## O=C1C=C2C=C[C@@H]3C[C@@]2(O1)[C@H]1CCCCN31
[7]
  outcome: inactive

## CNC(=O)Oc1ccccc1C(=O)Nc1ccccc1
[1]
  Potency: inactive

## Oc1cccc[c]1[Hg][Cl]
[1]
  Potency: 44.7 µM (active)

## NCC(O)c1cccc(O)c1 (stereo not given)
[1]
  Potency: inactive
